# AmpC detergent – qHTS Inhibitors of AmpC Beta-Lactamase (assay with detergent). Potency, µM (top dose mostly 114 µM), for inactives: top-dose activity change, negative = inhibition, actives largely listed as inhibitors. AmpC hydrolysis of nitrocefin, absorbance 480 nm, 0.01% Triton. hit rate 0.041% among 370,000. P00811;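 also: 0% = no-compound wells and -100% = no-enzyme wells; nearly all actives have a fitted effect of over 25% in size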
# Target sequence (P00811 whole entry, looked up): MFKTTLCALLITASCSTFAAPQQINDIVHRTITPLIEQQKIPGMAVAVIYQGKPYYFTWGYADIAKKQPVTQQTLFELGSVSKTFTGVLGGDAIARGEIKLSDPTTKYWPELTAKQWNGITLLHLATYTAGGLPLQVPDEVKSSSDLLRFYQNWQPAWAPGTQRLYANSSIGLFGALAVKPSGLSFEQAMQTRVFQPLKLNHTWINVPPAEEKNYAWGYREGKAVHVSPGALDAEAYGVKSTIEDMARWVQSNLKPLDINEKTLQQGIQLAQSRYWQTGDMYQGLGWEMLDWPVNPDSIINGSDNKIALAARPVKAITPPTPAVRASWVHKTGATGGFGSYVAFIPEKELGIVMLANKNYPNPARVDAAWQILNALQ
#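 AmpC (5.3 nM in the dispensed reagent) in 20 mM phosphate pH 7.0 with 0.01% (detergent screen) or 0.0001% Triton X-100 was preincubated with compounds for 15 min at room temperature. Nitrocefin was then added from an 800 uM solution, and hydrolysis was followed at 480 nm.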
# AmpC no deterg – qHTS Inhibitors of AmpC Beta-Lactamase (assay without detergent); hit rate 0.52% among 330,000; Potency, µM (titrated, usually from 57.1 µM), for inactives: at the top dose activity change, negative = inhibition, usual class: inhibitors; AmpC nitrocefin hydrolysis, absorbance 480 nm, 0.0001% Triton; AID 485341, 2010;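 also: plate controls were no compound for no effect and no enzyme for full effect; nearly all actives have a fitted effect of over 20% in size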
#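 20 mM phosphate pH 7.0 + 0.01% (detergent screen) or 0.0001% Triton X-100; 5.3 nM AmpC reagent; cpd preinc 15 min RT; nitrocefin (800 uM stock) to start; A480 q20 s × 4 min; Activity was normalised to no-enzyme and no-compound control wells.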
# Giardia FBPA inh – qHTS Assay for Inhibitors of Fructose-1,6-bisphosphate Aldolase from Giardia Lamblia; A8B2U2; purified Giardia FBPA; Potency, µM (highest dose often 59.6 µM), without a hit: at the top dose activity, negative = inhibition, actives largely listed as inhibitors; hit rate 0.71% among 290,000; also: nearly all actives have a fitted effect of over 55% in size
# Target sequence (A8B2U2 whole entry, looked up): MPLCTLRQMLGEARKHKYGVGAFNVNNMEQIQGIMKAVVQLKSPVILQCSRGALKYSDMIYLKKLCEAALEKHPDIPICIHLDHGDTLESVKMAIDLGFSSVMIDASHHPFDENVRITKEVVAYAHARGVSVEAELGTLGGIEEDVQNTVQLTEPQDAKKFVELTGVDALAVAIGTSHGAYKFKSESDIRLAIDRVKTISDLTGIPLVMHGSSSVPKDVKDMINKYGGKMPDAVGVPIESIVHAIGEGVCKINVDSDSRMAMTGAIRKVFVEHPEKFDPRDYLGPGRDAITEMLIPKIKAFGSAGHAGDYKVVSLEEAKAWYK
#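 Giardia FBPA (40 nM reagent) was preincubated 10 min at RT with compound (up to 57.5 uM final), then substrate plus GAPDH/TPI/NAD/arsenate coupling system with diaphorase/resazurin was added; resorufin fluorescence (525/598 nm) was read after 20 min.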
# Sm TGR block – qHTS Assay for the Inhibitors of Schistosoma Mansoni Peroxiredoxins | purified TGR, DTNB reduction, TNB absorbance 405 nm | hit rate 3% among 360,000 | Potency, µM (highest dose often 114 µM), without a hit: at the highest dose activity change, negative = inhibition, hits mostly inhibitors; also: nearly all actives have a fitted effect of over 60% in size
#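 First, TGR (20 nM dispensed) and NADPH were mixed with compound. Second, a 15 min room-temperature incubation followed. Third, further NADPH and then DTNB were added to start the reaction. Finally, TNB absorbance was monitored kinetically.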
# The depositor's hits bear a star; u = inconclusive; x = no result given; ! = not active in a repeat; [ ] = another dose, or the depositor's remark. Rows were chosen to be rich in hits. Some 3.6% of all compounds tested hit in one or more screens of this group. Calls follow the shape of the dose curve; as a rule, active = well fitted curve in the direction sought with a large enough effect; inconclusive = small, poorly fitted or top-dose-only effect, or another doubt; inactive = no such curve, though single readings can be large; an effect the other way counts as inactive or inconclusive. Unless noted, % is scaled to controls: 0 for no effect and ±100 for the full control effect; potency is read from the fitted curve at half-maximal effect.
SMILES,AmpC detergent,AmpC no deterg,Giardia FBPA inh,Sm TGR block
CCN(CC)CCCN1C(=O)C(O)=C(C(=O)c2ccc(C)o2)C1c1cccs1 (configuration not stated),4.7%,-25.6%,1.0%,44.7µM*
O=C(C1=C[C@@H]2[C@H]3C(=O)N(c4ccccc4Cl)C(=O)[C@H]3[C@@H](C(=O)c3ccc(Cl)cc3)N2C=C1)c1ccccc1,-8.3%,-48.5%,-28.5%,25.1µM*
CN(CC(=O)Nc1ccccc1Br)C(=O)c1sccc1-c1ccccc1,u,-21.4%,x,-9.6%
CCOC(=O)N1CCN(C(=O)c2ccc(CS(=O)Cc3ccc(C)cc3)o2)CC1 (configuration not stated),0.2%,31.1%,x,39.8µM*
O=C(CSc1nc2ccccc2c(=O)n1CCCO)Nc1ccc2c(c1)OCCO2,-14.5%,48.8%,x,-6.3%
O=C(O)/C=C/C(=O)Nc1ccc2c(c1)C(=O)c1ccccc1C2=O,2.4%,-13.3%,-2.4%,50.1µM*
CC(C)N(Cc1ccccc1)C(=O)CN1C(=O)NC2(CCCCCC2)C1=O,u,3.8%,x,3.9%
COc1ccc(N(C)C(=O)CN(C)S(=O)(=O)c2ccc3c(c2)c(=O)n(C)c(=O)n3C)c(OC)c1,-11.4%,63.8%,5.9%,-8.4%
COC(=O)c1ccccc1NC(=O)Cn1c(CCC(=O)O)ccc1-c1ccc(C)cc1,-6.5%,x,x,-5.8%
c1ccc(Oc2nc(NC3CCCCC3)c3[nH]cnc3n2)cc1,x,x,15.8µM*,x
O=C(NC(=S)Nc1ccc2[nH]c(=O)[nH]c2c1)c1cccc(F)c1,-1.0%,-16.5%,u,2.82µM*
O=C(/C=C/c1ccco1)Nc1ccc2c(c1)OCO2,-6.3%,-26.0%,-16.8%,14.1µM*
Cc1ccc(CSCCNC(=O)CN(c2cc(C)ccc2C)S(C)(=O)=O)cc1,u,93.5%,-9.5%,-2.7%
OC1(Cc2ccccc2)CCNCC1,4.7%,-22.3%,2.0%,44.7µM*!
O=C1N(Cc2cccnc2)C[C@@H]2C[C@@H](c3ccc4nonc4c3)N3CCC[C@@]123,-3.3%,23.5%,-8.8%,28.2µM*
CN(C)CCCn1c(-c2ccccc2)nc(=S)c2c1CCCC2,-0.9%,-18.9%,-1.0%,44.7µM*
CCC(=O)N1CCc2cc(Br)cc(S(=O)(=O)NCc3ccco3)c21,2.7%,-20.2%,10.2%,35.5µM*
COC(=O)[C@@]1(Cc2ccccc2)[C@H]2C(=O)N(C)C(=O)[C@H]2[C@H]2CN=C(SCc3ccccc3)N21,x,170.0%,x,x
CC(=O)Nc1ccc(N=Nc2ccccc2)cc1,u,-9.9%,4.6%,-17.9%
CN(C)CCN1C(=O)NC(C)(c2ccc([N+](=O)[O-])cc2)C1=O (configuration not stated),-2.0%,-9.8%,1.4%,2.4%
Cn1cnnc1Sc1c([N+](=O)[O-])ncn1C,x,x,5.0%,x
CN(Cc1cc(=O)n2ccsc2n1)c1ccccc1,u,-37.6%,-21.0%,19.5%
C=CCSc1nc2sc(C)c(C)c2c(=O)n1CC=C,-7.0%,-23.1%,10.9%,15.8µM*
CCc1ccccc1NC(=O)C1C2C=CC(O2)C1C(=O)O (configuration not stated),-5.0%,-7.7%,-7.1%,17.8µM*
CC1(C)Cc2c(ccc3ccccc23)/C(=C/C#N)N1,-2.6%,-23.1%,-26.3%,44.7µM*
SMILES,AmpC detergent,AmpC no deterg,Giardia FBPA inh,Sm TGR block
CCOC(=O)c1c(C)oc2c1c(CN1CCN(CCO)CC1)c(O)c1ccccc12,5.5%,41.3%,u,0.282µM*
COc1ccc(Oc2ncc3nc(-c4ccc(OC)cc4)c(=O)n(Cc4cccs4)c3n2)cc1,x,x,2.4%,x
CCC(C)(C)n1nnnc1CN(Cc1cc2cc(OC)c(OC)cc2[nH]c1=O)C1CCCC1,0.4%,-6.6%,-0.7%,25.1µM*
CSc1nc(=S)n(-c2ccccc2)c(C)c1C(C)=O,8.1%,-10.5%,u,39.8µM*
CCOC(=O)c1noc2ncn(CC(=O)Nc3ccc(OC)c(Cl)c3)c(=O)c12,29.4%,x,x,-30.3%
O=C(O)C1CCN(Cc2ccccn2)CC1,-8.7%,-5.7%,-18.8%,2.5%
COc1ccc(CNC(=O)Cc2ccc(NC(=O)N3CCCCc4ccccc43)cc2)cc1,2.5%,x,x,0.3%
CC1=C(C(=O)Nc2ccc(C)cc2C)C(c2ccc([N+](=O)[O-])cc2)n2ncc(C(=O)Nc3ccc(F)cc3)c2N1 (configuration not stated),-3.4%,x,x,-1.8%
COc1ccc(-n2c(=O)c(C)nc3cnc(Oc4ccccc4)nc32)cc1,x,x,-2.6%,x
CCOC(=O)c1c(C)oc2c1c(C(c1ccncc1)N1CCOCC1)c(O)c1ccccc12 (configuration not stated),-4.6%,242.4%,u,1.26µM*
COCCNC(=O)C(c1ccc(C)cc1)N(Cc1ccco1)C(=O)CCC(=O)Nc1ccccn1 (configuration not stated),0.4%,110.6%,-12.9%,5.9%
CCN(CC)S(=O)(=O)c1ccc(C(=O)NCC(c2cccs2)N2CCOCC2)cc1 (configuration not stated),u,77.3%,-8.9%,-7.9%
CNS(=O)(=O)c1cccc(C(=O)OCc2cc(C(C)=O)ccc2OC)c1,-2.2%,-23.4%,-6.7%,2.82µM*
COc1ccc(NC(=O)C2CCN(S(=O)(=O)c3cccc4nonc34)CC2)c(OC)c1,-2.1%,-4.4%,6.5%,-0.5%
COc1ccc(OC)c(NC(=O)c2cc(S(=O)(=O)NCc3ccco3)ccc2F)c1,u,-24.3%,1.0%,1.5%
COc1ccc(S(=O)(=O)NCC(c2ccco2)S(=O)(=O)c2cccs2)cc1C (configuration not stated),3.3%,x,x,0.1µM*
CCOC(=O)C1=C(COC(=O)/C=C/c2ccc(C)o2)NC(=O)NC1C (configuration not stated),-7.0%,-3.6%,x,22.4µM*

# Screening results as filed in PubChem.
